From ChEMBL document CHEMBL1157539, “Thousands of chemical starting points for antimalarial lead identification” (Nature, 2010)

What was measured:
Format in all cases: functional
Plasmodium falciparum [1] = test: GSK_TCMDC: Inhibition of Plasmodium falciparum 3D7 in whole red blood cells, using parasite LDH activity as an index of growth. Test compounds present at 2uM
Plasmodium falciparum [2] = test: GSK_TCMDC: Inhibition of Plasmodium falciparum Dd2 in whole red blood cells, using parasite LDH activity as an index of growth. Test compounds present at 2uM
HepG2 = test: GSK_TCMDC: Percent inhibition of human HepG2 cell line. Test compounds present at 10uM.

Compound	Inhibition (Plasmodium falciparum [1])	Inhibition (Plasmodium falciparum [2])	Inhibition (HepG2)
COc1ccc2nccc([C@@H](O)CN3CCC(NC(=O)c4ccc(C5(C(F)(F)F)N=N5)cc4)CC3)c2c1	97%	41%	8%
COc1ccc(Oc2ccccc2CNCC2CCN(CC3CCCCC3)CC2)cc1.O=C(O)C(F)(F)F	85%	28%	34%
Cc1cc(CN2CCCC(OC(c3ccc(F)cc3)c3ccc(F)cc3)C2)ccc1O (stereo unspecified)	89%	82%	28%
CC(CCc1ccc(OCc2ccccc2)cc1)NCC(O)c1ccccc1 (stereo unspecified)	86%	72%	9%
O=C(Cc1ccsc1)NCC(c1ccccc1Cl)c1c[nH]c2ccccc12 (stereo unspecified)	86%	71%	0%
COc1ccc2ccccc2c1CCCCN1CCN(CC(c2ccc(F)cc2)N2CCN(C(C)C)CC2)CC1.Cl (stereo unspecified)	100%	83%	92%
CCC(C)NC(=O)CN1CN(c2ccccc2)C2(CCN(C(=O)c3ccc(-c4ccccc4)cc3)CC2)C1=O (stereo unspecified)	100%	100%	0%
Nc1nc(N)c2c(ccc3c2ccn3CCCC(F)(F)F)n1	97%	34%	66%
CCN(CC)CCCC(C)N=c1cc(C=Cc2ccccc2Cl)[nH]c2cc(Cl)ccc12.O=P(O)(O)O (stereo unspecified)	99%	77%	0%
COc1ccc2nccc([C@@H](O)CN3CCC(NC(=O)CCC(=O)c4cc(C(C)(C)C)ccc4OC)CC3)c2c1	94%	51%	26%
COc1ccc(-c2ccc(NC(=O)c3ccc(C#N)cc3)cc2)cc1CN1CCCN(C)CC1.O=C(O)C(F)(F)F	99%	75%	27%
Cc1cccc(C(=O)Nc2ccnc(N(C)CCCN(C)Cc3cccc(C#N)c3)c2)c1.O=C(O)C(F)(F)F	92%	12%	1%
COc1ccc(F)cc1-c1ccc(C(=O)N2CCCN(c3ccc(C(F)(F)F)cn3)CC2)cc1	100%	100%	4%
O=C(c1ccc([N+](=O)[O-])o1)N1CCN(c2nc3c(F)cc(F)cc3s2)CC1	93%	86%	0%
CC(C)NCc1cccc(-c2ccc(NC(=O)c3ccc(F)cc3)cc2)c1.O=C(O)C(F)(F)F	92%	3%	7%
Cl.O=C1CSc2ccc(CNC3CCN(CCc4c(F)cnc5ccc(F)cc45)CC3)nc2N1	97%	16%	13%
Br.c1cc(C2=NC3CCCCC3N2)ccc1OCCCOc1ccc(C2=NC3CCCCC3N2)cc1 (stereo unspecified)	99%	64%	0%
FC(F)(F)c1ccc2[nH]c(-c3ccc(-c4cccc(CN5CCCCC5)c4)cc3)nc2c1.O=C(O)C(F)(F)F	100%	99%	22%
COc1ccc(F)cc1-c1ccccc1CNC(=O)c1cnn(-c2ccc([N+](=O)[O-])cc2)c1C(F)(F)F	89%	75%	0%
CCCNCc1ccc(-c2ccc(CN(CCOC)C(=O)c3ccc([N+](=O)[O-])c(C)c3)cc2)nc1.O=C(O)C(F)(F)F	97%	23%	2%
Cn1ccnc1CNC(=O)c1ccc(-c2cccc(-c3nc4cc(F)ccc4[nH]3)c2)cc1	96%	8%	8%
OCCCCCCNc1nc(NCc2ccccc2-c2ccc(C(F)(F)F)cc2)nc(N2CCNCC2)n1	89%	16%	13%
CN1CCN(c2ccnc3ccc(NC(=O)Cc4cccc(Cl)c4Cl)cc23)CC1	100%	64%	8%
CC(=O)c1ccc(N2C(=O)C3C(Cc4ccc(OC(C)(C)C)cc4)NC4(C(=O)N(Cc5ccc(C(C)(C)C)cc5)c5ccccc54)C3C2=O)cc1 (stereo unspecified)	86%	81%	13%
CCN(CC)CCNC(=O)c1ccc(N/C=C2\C(=O)Nc3ccc(S(=O)(=O)Cc4c(Cl)cccc4Cl)cc32)cc1	100%	56%	25%
Cc1ccc(Nc2nc(NN=Cc3ccc(-c4ccc([N+](=O)[O-])cc4)o3)nc(N3CCOCC3)n2)cc1Cl	95%	47%	12%
Cc1ccc2[nH]c(-c3cc(-c4ccc(OCc5ccccc5)cc4)cnc3N)nc2c1.O=C(O)C(F)(F)F	91%	87%	33%
